Measured values as given in PubChem BioAssay (NCI).
Several values for one entry are separate records, joined by “and”; a condition that tells them apart may be missing. Equal entries are not always repeated. The panel holds about 83,000 compounds, 20% with a hit somewhere; the sample as a whole holds those more often.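 Plates (96-well) were seeded with cells, treated with compound at one concentration, and incubated for 48 hours before percent growth was determined.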 Unmarked numbers belong to inactive results. Activity calls are given as the source filed them. How the source made its calls: active means growth percent below 10; inactive means the rest.

Tested on: MDA-MB-468 breast
Assay: NCI-60 one-dose screen, 48 h (100 = growth as untreated, 0 = no growth, -100 = all killed)
Details: 10 µM unless noted

Q: `Cc1nc2cc(Nc3nc(NCCN)nc(Nc4ccc(F)cc4)n3)ccc2n1Cc1ccccc1` was tested. Which growth did it give?
A: The growth was 73.2%.

Q: With `CC1CC(O)CC(C)(C)C1.CC1CC(O)CC(C)(C)C1.CC1CC(O)CC(C)(C)C1.CC1CC(O)CC(C)(C)C1.[Ti]` (configuration not stated) as the compound, how does the growth read?
A: The growth was 115%.

Q: Which growth does the source give for `CCCNC(=O)Oc1ccc(/C(=C(/CC)Cc2ccccc2)c2ccc(OCCN(CC)CC)cc2)cc1` here?
A: The growth was 68.6%.

Q: `O=c1c2sc3ncc(Cl)cc3c2nnn1-c1cccc(Cl)c1` was tested. Which growth did it give?
A: The growth was 97.3%.

Q: How did the growth turn out when `Cc1ccc(C(=O)Nc2ccc(Cl)cc2C(=O)NCc2ccccc2)cc1` was run?
A: Its growth is 83%.

Q: How did the growth turn out when `Cc1cc2nc3c4ccc(Br)cc4n(CCN(C)C)c3nc2cc1C` was run?
A: The growth was -6.68% (active).

Q: How did the growth turn out when `COc1cc(-c2nn(-c3cccc(NC(=O)c4ccc(Cl)c(C(F)(F)F)c4)c3)cc2-c2ccncc2)ccc1Cl` was run?
A: Its growth is 54.4%.

Q: For `CCCN1[C@@H]2CC[C@H]1/C(=C\c1ccc(OC)c(OC)c1)C(=O)/C2=C/c1ccc(OC)c(OC)c1`, which growth is on record?
A: The growth was 17.7%.

Q: `Cc1cc2c(c(C)c1Cl)C(=O)/C(=C/c1cccc([N+](=O)[O-])c1)O2` was tested. Which growth did it give?
A: Its growth is 92.2%.

Q: `C#Cc1ccccc1NC(=O)c1sc2nc3c(cc2c1N)CCCCC3` was tested. Which growth did it give?
A: The growth was 119%.

Q: For `COc1cccc(C(=O)NCCCNc2cc(-c3cn(-c4ccccc4)nc3-c3cccc(OC)c3)ccn2)c1`, which growth is on record?
A: The growth was 29.1%.

Q: Which growth does the source give for `COC(=O)CCCNS(=O)(=O)c1cc(C(=O)Nc2ccc(NC(=O)c3cc(S(=O)(=O)NCCCC(=O)OC)c(O)c(O)c3O)cc2)c(O)c(O)c1O` here?
A: Its growth is 98.7%.

Q: `CCCCCCC(=O)Nc1ncc(Cc2ccc(C)cc2)s1` was tested. Which growth did it give?
A: The growth was 28.4%.

Q: Which growth does the source give for `O=C1c2c(O)cc(O)cc2-c2c(-c3ccc(O)cc3)oc3cc(O)cc1c23` here?
A: Its growth is 46.4%.

Q: For `N#CSCC1CC(O)(c2ccccc2)CC(c2ccc(F)cc2)O1` (configuration not stated), which growth is on record?
A: Its growth is 5.99% (active).

Q: How did the growth turn out when `Cc1cc(=O)n2nnc3cc(Cl)c(Cl)cc3n12` was run?
A: Its growth is 67%.

Q: `COc1cc(-c2nc3ccccc3[nH]2)ccc1OCc1nnc(-c2ccc(Br)cc2)o1` was tested. Which growth did it give?
A: The growth was 80.5%.

Q: `O=C1Nc2ccccc2/C1=C\c1nc(-c2ccccc2F)n2ccccc12` was tested. Which growth did it give?
A: Its growth is 8.76% (active).

Q: For `O=C1CCC(C(=O)NCCNCCNC(=O)C2CCC(=O)N2)N1` (configuration not stated), which growth is on record?
A: The growth was 89.7%.

Q: For `COc1cc2c3c(n(CCCN4CCC[C@H]4C(N)=O)c(=O)c2cc1OC)-c1cc2c(cc1C3=O)OCO2`, which growth is on record?
A: Its growth is 11.8%.

Q: For `CC(=O)Cc1nsc(NC(=O)c2ccoc2COc2ccccc2)n1`, which growth is on record?
A: The growth was 124%.

Q: How did the growth turn out when `CCn1cc(C(=O)O)c(=O)c2cc(F)c(N3CCN(CC(=O)Nc4ccccc4)C(C)C3)c(F)c21` (configuration not stated) was run?
A: The growth was 92.6%.

Q: With `O=C1NC(=C(Cl)Cl)/C(=N/S(=O)(=O)NCCc2c[nH]c3ccccc23)N1` as the compound, how does the growth read?
A: The growth was -3.27% (active).

Q: For `CCCc1cc2cc(-n3nc(CC)c4c3CC(C)(C)CC4=O)cc(NC3CCC(O)CC3)c2c(=O)[nH]1` (configuration not stated), which growth is on record?
A: The growth was -22.7% (active).

Q: With `O=C(N/N=C\c1ccccc1S(=O)(=O)O)N/N=C/c1ccccc1S(=O)(=O)O` as the compound, how does the growth read?
A: The growth was 101%.

Q: For `N/C(=N\c1nc2ccccc2s1)NC(=O)Nc1cccc2ccccc12`, which growth is on record?
A: Its growth is 3.96% (active).

Q: Which growth does the source give for `Oc1ccc(Cl)cc1/C=N\NC(=S)N/N=C/c1cc(Cl)ccc1O` here?
A: The growth was 1.29% (active).

Q: `O=C1c2ccccc2C(=O)c2c(NCCNCCO)ccc(NCCNCCO)c21` was tested. Which growth did it give?
A: The growth was -71.9% (active) and -54.1% (active) and -20.9% (active).

Q: With `OCc1cnccc1NC12CC3CC(CC(C3)C1)C2` as the compound, how does the growth read?
A: Its growth is 99.2%.

Q: With `COc1cccc(NC(=O)Nc2ccc(Oc3ncnc4[nH]c(C)c(C)c34)cc2)c1` as the compound, how does the growth read?
A: The growth was 125%.

Q: `O=C1/C(=C\c2ccc(F)cc2)CN(C(=O)c2ccc([N+](=O)[O-])cc2)C/C1=C\c1ccc(F)cc1` was tested. Which growth did it give?
A: Its growth is 0.822% (active).

Q: For `NCCOCCOc1ccccc1`, which growth is on record?
A: Its growth is 118%.

Q: Which growth does the source give for `CCOC(=O)CSc1nnc(-c2cc3c([nH]c4ccccc43)c(-c3cccc(O)c3)n2)n1-c1ccc(C)cc1` here?
A: Its growth is 27.2%.

Q: For `CNCCCOc1c(Br)cc(CCNC(=O)/C(Cc2ccc(OC)c(Br)c2)=N/O)cc1Br`, which growth is on record?
A: Its growth is 48.5%.

Q: Which growth does the source give for `COc1ccc(C(c2cc(OC)c(OC)c(OC)c2)N2CCN(Cc3ccccc3)CC2)cc1` (configuration not stated) here?
A: The growth was 53%.

Q: Which growth does the source give for `C#C[C@]1(O)CC[C@H]2[C@@H]3CC=C4c5sc(Nc6ccc(Cl)cn6)nc5CC[C@]4(C)[C@H]3CC[C@@]21C` here?
A: The growth was 68.4%.

Q: `O=S(=O)(Nc1cccc2cc(OS(=O)(=O)c3ccccc3)ccc12)c1ccccc1` was tested. Which growth did it give?
A: Its growth is 13.4%.
